This is an account of results in PubChem BioAssay (NCI).

Experiment [1] is described as follows: NCI Yeast Anticancer Drug Screen. Data for the rad50 strain (AID 155).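 Also: 0% = growth of vehicle-only cultures of the same strain.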 Particulars: S. cerevisiae rad50 strain growth inhibition; at 50.0 µM; stronger effect = higher value. An outline of the steps: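 Yeast carrying a defined DNA repair defect were exposed to test compounds, and growth was compared with vehicle-treated controls to give percent inhibition.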
Experiment [2] in a line: NCI Yeast Anticancer Drug Screen. Data for the mec2-1 strain (AID 157). Particulars: S. cerevisiae mec2-1 strain, at 50.0 µM, stronger effect = higher value. The method, boiled down:
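Growth inhibition is read against vehicle-treated controls after compound exposure of the mec2-1 yeast strain, which is defective in DNA damage repair or cell cycle control.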

Experiment [3] in a line: NCI Yeast Anticancer Drug Screen. Data for the sgs1 mgt1 strain (AID 161).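 Also: 0% = growth of cultures given vehicle only.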 The following applies: S. cerevisiae sgs1 mgt1 strain, at 50.0 µM, stronger effect = higher value. The method, boiled down:
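Percent growth inhibition was derived by comparing compound-exposed mutant yeast with vehicle-exposed cultures. The strain carries alterations in DNA damage repair.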

The nature of experiment [4]: NCI Yeast Anticancer Drug Screen. Data for the cln2 rad14 strain (AID 165).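 Also: 0% = growth equal to vehicle treated cultures.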 Particulars: S. cerevisiae cln2 rad14 strain, at 50.0 µM, stronger effect = higher value. The method, boiled down: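 Growth inhibition, relative to vehicle-treated controls, is the read-out. The test organism is a yeast strain with defined genetic alterations, cln2 rad14.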
Experiment [5] is described as follows: NCI Yeast Anticancer Drug Screen. Data for the bub3 strain (AID 167). The following applies: S. cerevisiae bub3 mutant strain, at 50.0 µM, stronger effect = higher value. The method, boiled down: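 Compounds were applied to a genetically altered yeast strain carrying a cell-cycle control defect. Growth inhibition was scored against vehicle-treated controls.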
Experiment [6] can be described thus: NCI Yeast Anticancer Drug Screen. Data for the mlh1 rad18 strain (AID 175). Particulars: S. cerevisiae mlh1 rad18 strain growth inhibition; at 50.0 µM; stronger effect = higher value. The method, boiled down:
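Cells of a genetically altered yeast strain, deficient in DNA damage repair, were treated with compound. Their growth was then compared with that of vehicle-treated cultures to give inhibition.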

Each structure is given as a SMILES string. Compounds without any hit were thinned out: in the full panel of roughly 79,000, 15% have a hit. Unmarked numbers belong to inactive results. Calls of active or inactive are those of the source. Rule as the data show it: active = growth inhibition above about 70%; inactive = the rest.

Regarding `CC(C)(C)CC(C)(C)N`, the growth inhibition in experiment [1] was -2.65%; in experiment [2], -4.8%; in experiment [3], -16.9%; in experiment [4], -41.5%; in experiment [5] it was -2.35%; in experiment [6] it was 20.6%.
`COc1ccc(C2C(Cl)C(=O)N2NC(=O)c2ccccc2O)cc1OC` (stereo unspecified): the growth inhibition in experiment [1] is 2.85%; in experiment [2], -12.1%; in experiment [3] it was -18.6%; in experiment [4], 15.4%; in experiment [5], -22.4%; in experiment [6], -34.1%.
Consider `NC(=O)C(=Cn1c(=S)[nH]c2ccccc21)C(N)=O`, for which the growth inhibition in experiment [1] was -51.9%; in experiment [2], -23.2%; in experiment [3], -19.1%; in experiment [4], -0.5%; in experiment [5], -1.8%; in experiment [6], -28.2%.
For `NC(=O)C(=O)n1ncc(Cl)c(Cl)c1=O`, the growth inhibition is 2.65% in experiment [1]; -3% in experiment [2]; 1.05% in experiment [3]; 6.55% in experiment [4]; 8.25% in experiment [5]; -4.1% in experiment [6].
`O=C(OCN1C(=O)C2C3C=CC(C2C1=O)C1C2C(=O)N(COC(=O)C4CCCN4)C(=O)C2C31)C1CCCN1` (stereo unspecified): the growth inhibition is 5% in experiment [1]; -15.6% in experiment [2]; -36.6% in experiment [3]; 2.95% in experiment [4]; -42.8% in experiment [5]; -10.1% in experiment [6].
`COC(=S)SCSC(=S)OC`: the growth inhibition in experiment [1] is -12.2%; in experiment [2] it was -27.3%; in experiment [3], -2.5%; in experiment [4], -14.9%; in experiment [5], -6.45%; in experiment [6], -27.9%.
As for `O=C(CCc1ccc(O)cc1)c1c(O)cc(O)cc1O`, the growth inhibition in experiment [1] was -5.3%; in experiment [2] it was -29.9%; in experiment [3], -11.3%; in experiment [4], 12.9%; in experiment [5], -11.2%; in experiment [6], -9.05%.
Turning to `C#CC(CC(C)CC(C)(C)C)N(C)C` (stereo unspecified), the growth inhibition is 39% in experiment [1]; 22.8% in experiment [2]; 16.2% in experiment [3]; 17.8% in experiment [4]; 3.8% in experiment [5]; 31.3% in experiment [6].
Consider `CCCCCCCCCCCCCCCCCC(=O)CC(=O)OCC`, for which the growth inhibition is -1.25% in experiment [1]; 1.15% in experiment [2]; 3.5% in experiment [3]; 17.9% in experiment [4]; -10% in experiment [5]; 4.25% in experiment [6].
For the compound `CCCC(O)c1ccccc1C` (stereo unspecified), the growth inhibition in experiment [1] was 17.6%; in experiment [2], 13.9%; in experiment [3] it was 1.4%; in experiment [4], -17.2%; in experiment [5] it was 4.6%; in experiment [6], 12.1%.
Consider `CCCC1(CCC)CNC(=O)NC1`, for which the growth inhibition in experiment [1] was 0.45%; in experiment [2], -3.9%; in experiment [3], -5.1%; in experiment [4], -11.1%; in experiment [5], 1.5%; in experiment [6], -10.8%.
On to `O=C(c1ccccc1)c1c(O)c2ccccc2oc1=O`, for which the growth inhibition in experiment [1] is -13.6%; in experiment [2], -24%; in experiment [3] it was -7.95%; in experiment [4] it was -16.8%; in experiment [5], -4.45%; in experiment [6], -4.5%.
Regarding `FC(F)(F)c1nc(Nc2ccccc2)c2[nH]cnc2n1`, the growth inhibition was -16.4% in experiment [1]; 4.55% in experiment [2]; 2.45% in experiment [3]; -20.9% in experiment [4]; 12.2% in experiment [5]; -4.6% in experiment [6].
`CCCCCCCCN(CCCCCCCC)CC(O)c1ccc2c(c1)Sc1ccccc1O2` (stereo unspecified): the growth inhibition is 96.7% (active) in experiment [1]; 98.2% (active) in experiment [2]; 97.5% (active) in experiment [3]; 97.1% (active) in experiment [4]; 97.1% (active) in experiment [5]; 98% (active) in experiment [6].
For `O=S(=O)(CC1=NC2C=CC=CC2N=C1)NCc1ccccc1` (stereo unspecified), the growth inhibition was 7.3% in experiment [1]; -18.9% in experiment [2]; 12.8% in experiment [3]; 30.3% in experiment [4]; 25.6% in experiment [5]; -11.8% in experiment [6].
For the compound `O=C1CCC2c3ccccc3C(=O)C2C1` (stereo unspecified), the growth inhibition in experiment [1] is 6.7%; in experiment [2], 4.2%; in experiment [3], -1.45%; in experiment [4], -19.1%; in experiment [5] it was -14.1%; in experiment [6], 9.3%.
In the case of `OCCCOC(c1ccccc1)(c1ccccc1)c1ccccc1`, the growth inhibition in experiment [1] is -22.9%; in experiment [2], -29.4%; in experiment [3] it was -30.2%; in experiment [4], 1.55%; in experiment [5], -49.8%; in experiment [6] it was -12.9%.
Turning to `NC(=O)c1cc2ccccc2c2ccccc12`, the growth inhibition in experiment [1] was 0.65%; in experiment [2], -23.8%; in experiment [3] it was -15.6%; in experiment [4], -33.3%; in experiment [5] it was -1%; in experiment [6] it was -3.85%.
Consider `COc1cc(C2C(C(=O)Nc3ccccc3C)=C(C)NC(C)=C2C(=O)Nc2ccccc2C)ccc1O`, for which the growth inhibition in experiment [1] was -27.1%; in experiment [2], -8.45%; in experiment [3] it was -16.6%; in experiment [4], -3.15%; in experiment [5], -10.8%; in experiment [6], -9.95%.
For the compound `COc1cccc2c1C(=O)c1c(O)c3c(c(O)c1C2=O)CC(O)(C(C)=O)CC3O` (stereo unspecified), the growth inhibition is 61.5% in experiment [1]; 12.5% in experiment [2]; 39% in experiment [3]; 17.1% in experiment [4]; 34.4% in experiment [5]; 50.5% in experiment [6].
In the case of `Nc1ccc(S(=O)(=O)Nc2ccccn2)cc1`, the growth inhibition in experiment [1] is -2.2%; in experiment [2], 8.55%; in experiment [3], -13.1%; in experiment [4], -41.4%; in experiment [5], -20.2%; in experiment [6], -17.4%.
